# Records with an inconclusive call do not appear. Entries that show only a call come without a potency. Active and inactive are the calls of the source. Calls come from the whole dose curve; as a rule, active = well fitted curve in the direction sought with a large enough effect; inconclusive = small, poorly fitted or top-dose-only effect, or another doubt; inactive = no such curve, though single readings can be large; an effect the other way counts as inactive or inconclusive.
# Columns and labels:
# [1] = Primary qHTS for inhibitors of nuclear receptor binding SET domain protein 2 (NSD2) in an isogenic RCH-ACV NSD2 p.E1099K mutant (9B) (AID 1645876); details: RCH-ACV NSD2 E1099K (9B) viability, CellTiter-Glo, 72 h; series mostly up to 44.9 µM
# [2] = Primary qHTS for inhibitors of nuclear receptor binding SET domain protein 2 (NSD2) in an RCH-ACV wild type WT cells (2C) (AID 1645877); details: RCH-ACV (leukaemia line) NSD2 WT (2C) viability, CellTiter-Glo, 72 h; series mostly up to 44.9 µM
# Note: nearly all actives have a fitted effect of over 70% in size.
SMILES,outcome [1],outcome [2],Potency [1],Potency [2]
COC1CC(OC2CCC3(C)C(=CCC4C3CCC3(C)C(C(C)O)CCC43O)C2)OC(C)C1OC1OC(C)C(OC2OC(COC3OC(COC4OC(CO)C(O)C(O)C4O)C(O)C(O)C3O)C(O)C(O)C2O)C(OC)C1O (stereo not drawn),inactive [at 9.23 µM],inactive [at 9.23 µM],,
CC(=C/C(=O)O)/C=C/[C@]1(O)[C@@]2(C)CO[C@]1(C)C[C@H](O[C@@H]1O[C@H](CO)[C@@H](O)[C@H](O)[C@H]1O)C2,,,inactive,inactive
CC(=O)OC1C(O)CC(O[C@@H]2O[C@H](CO)[C@@H](O)[C@H](O)[C@H]2O)C2CCC3C(=O)OC(c4ccoc4)CC3(C)C21 (stereo partly drawn),,,inactive,inactive
C/C(=C\CCC(C)(O)c1ccc(C)cc1)C(=O)O (stereo not drawn),,,inactive,inactive
C/C(=C/CCC(CO)C1CCC2(C)C3CCC4C(C)(C)C(OC5OC(CO)C(O)C(O)C5O)CC(O)C45CC35CCC12C)COC1OC(CO)C(O)C(O)C1O (stereo not drawn),,,inactive,inactive
CCOc1c2c(c(OCC)c3ccccc13)C(=O)N(c1ccc(CC(=O)NS(=O)(=O)c3ccccc3)cc1)C2,,,inactive,inactive
COC1=Cc2c(nc3n(c2=O)C(C)C(=O)NC3(O)C(C)C)OC=C1 (stereo not drawn),,,inactive,inactive
CC1(C)CC[C@]2(C(=O)O[C@@H]3O[C@H](CO)[C@@H](O)[C@H](O)[C@H]3O)CC[C@]3(C)C(=CCC4[C@@]5(C)C[C@@H](O)[C@H](O)C(CO)(CO)C5CC[C@]43C)C2[C@@H]1O (stereo partly drawn),,,inactive,inactive
COc1c(C)c(OCC=C(C)C)cc2c1C(=O)NC2=O,,,inactive,inactive

# From PubChem BioAssay (NCATS)
